Test results as given in PubChem BioAssay AID2216 (Broad Institute, 2009).
About 3,300 (1.1%) of roughly 300,000 compounds were called active. Not shown: some 6% with an inconclusive outcome.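 How the source made its calls: active means more than half of the replicate wells show a fall in the fluorescence ratio signal beyond about 16% (limit read from the data, passing the limit was not always enough); inconclusive means exactly half of the replicate wells pass the set limit; inactive means fewer than half of replicates pass the limit.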 The list comes from a sample in which actives are over-represented; it also holds similar structures and randomly drawn compounds.

system: Ran GTPase (GTP-bound) - importin-beta complex; assay: disruptors of Ran-importin-beta complex formation – biochemical, FRET, CFP-Ran, YFP-importin-beta, homogeneous, primary screen (AID 2216); settings: cell-free CFP-Ran/YFP-importin-beta FRET ratio; hits give high values; concentration not given here;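 further: 0% = DMSO wells and 100% = Ran loaded with GDP instead of GTP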

inhibition, active:
Cc1ccc(-n2c(=O)c(C#N)cc3c(=O)n4ccccc4nc32)cc1C 28%, CC(=O)Nc1ccc(C(=O)/C=C/c2ccc[nH]2)cc1 16.6%, COC(=O)c1ccc2c(C(C)(C)O)c(C(C)(C)O)[nH]c2c1 35.4%, COc1cc(SC)ccc1C(=O)Nc1nc(C)cs1 18.1%, CCCN(CCC)C(=S)Nc1cc(C(=O)OC)ccc1C(=O)OC 41%, CCn1c2ccccc2c2cc(NC(=O)CNC)ccc21 18.8%, O=C(NNc1c2ccccc2nc2ccccc12)c1cc2ccccc2cc1O 46.1%, Cc1ccc(N2CCN(c3ccc(C)cc3)C2c2ccccn2)cc1 20.1%, CCOC(=O)c1cc2c(ccn2C)n1CC(=O)N1CCC(C)CC1 24.7%, Cc1cccn2c(=O)c3cc(C#N)c(=O)n(CCCN4CCOCC4)c3nc12 117%, CCOC(=O)c1c(C)oc2cc(Br)c(OCC(N)=O)cc12 19%, CNC(=O)c1cc2c(ccc3ccccc32)oc1=N 35.7%, O=C1C(=O)N(CCN2CCOCC2)C(c2ccccn2)/C1=C(/O)c1ccc(Cl)cc1 (stereo unspecified) 20.4%, CCCN1CC=C2C(C#N)=C(N)C(C#N)(C#N)C(c3cc(OC)ccc3OC)C2C1 (stereo unspecified) 36.6%, O=S(=O)(NC1CCCCC1N1CCC(O)CC1)c1ccc(Cl)cc1 (stereo unspecified) 74.6%, Cc1ccc(NC(=S)NCCN2CCOCC2)cc1 18%, COCCNc1nc2nonc2nc1N1CCCC1c1nccs1 (stereo unspecified) 24.9%

inhibition, inactive:
CCOc1cc(C(=O)Nc2ccc(S(=O)(=O)Nc3cnc4ccccc4n3)cc2)cc(OCC)c1OCC 7.91%, O=C(c1ccc(NS(=O)(=O)c2ccc3[nH]c(=O)[nH]c3c2)cc1)N1CCCCC1 0.81%, Cc1ccccc1OCC(=O)NNC(=O)c1ccc(-n2cncn2)c([N+](=O)[O-])c1 3.51%, CCC(C)c1ccccc1N1CC(C(=O)N2CCN(S(=O)(=O)c3ccc(F)cc3)CC2)CC1=O (stereo unspecified) 1.46%, CCN1C(=O)[C@@H]2[C@@H](c3ccc(-c4cccc(Cl)c4)cc3)N3CCC[C@@]3(C(=O)OC)[C@@H]2C1=O 0.656%, CN(C)N1C(N)=C(C#N)C(c2ccc(Br)cc2)C2=C1CCCC2=O (stereo unspecified) -0.393%, CCCC(=O)Nc1ccc(C(=O)N/N=C/c2ccc[nH]2)cc1 2.49%, CCCN(CCC)CCNC(=O)c1cc2c(C)nc3ccccc3c2o1 0.401%, CCOC(=O)c1cc2occc2n1CC(=O)N1CCN(C(=O)c2ccco2)CC1 -1.58%, CCOC(=O)c1cccc(NC(=O)c2ccc(F)cc2F)c1 -2.82%, O=C(/C(=C/c1cccc(Cl)c1)c1nc2ccccc2[nH]1)c1ccccc1 2.15%, CC(=O)N1CCc2cc(S(=O)(=O)NC3CCCCC3)ccc21 2.08%, O=C(N[C@@H](Cc1ccccc1)C(=O)OCc1ccccc1)c1nc[nH]c1C(=O)NC1CCNCC1 1.19%, Cc1nc2ccccc2c2oc(C(=O)NCC3CCCO3)cc12 (stereo unspecified) 4.76%, COc1ccc(NC(=O)CN(C)C(=O)c2cccc(S(=O)(=O)N3CCN(c4ccccc4)CC3)c2)cc1 5.36%, O=C(NCCS(=O)(=O)NCc1ccc(Cl)cc1)c1ccccc1 5.39%, CC(C)N(C(=O)Cn1cc(S(=O)(=O)CC(=O)N2CCOCC2)c2ccccc21)C(C)C 2.93%, COC(=O)CSc1nc2ccccc2c(=O)n1Cc1ccccc1 5.12%, COc1ccc(-n2nnnc2CNC(=O)c2ccc3ccccc3c2)cc1 3.81%, CCOC(=O)c1cc(C#N)c(N2CCCCC2)nc1-c1ccccc1 -3.84%, O=C(NC1CCCCC1)c1ccc(-c2ccc(Cl)cc2)o1 8.43%, CCN(CC)CCn1c(N)c(S(=O)(=O)c2ccccc2)c2nc3ccccc3nc21 0.032%, CC(Oc1ccc(F)cc1)C(=O)Nc1ccccc1C(=O)NC1CC1 (stereo unspecified) -6.02%, O=C(NCc1ccc(Cl)cc1)C(=O)NCC1CCCN1S(=O)(=O)c1cccs1 (stereo unspecified) -0.323%, NC(=O)c1cc2ccccc2o/c1=N/NC(=O)c1cccc(F)c1 -7.02%, O=C(O)c1ccccc1CSc1nc2ccccc2s1 -3.5%, COc1ccc(C2=NN(C(=O)CSc3nc(=O)n4ccc(C)cc4n3)C(c3ccc(C)cc3)C2)cc1 (stereo unspecified) 3.51%, Cc1cccc(Nc2nc(NCCO)nc(N3CCCC3)n2)c1 -0.666%, CCOC(=O)N1CCN(Cc2nnc(-c3ccccc3Cl)o2)CC1 -2.66%, O=C(N1CCOCC1)N1CCOCC1 -2.74%, CC(=O)c1cc(C#N)c(SCC(=O)C(C)(C)C)nc1C -3.56%, CCCCN(C(=O)CCNC(=O)NC12CC3CC(CC(C3)C1)C2)c1c(N)n(CCCC)c(=O)[nH]c1=O 0.758%, Cc1ccnc(NC(=O)c2ccco2)n1 -1.58%, CCCCn1c(N)c(N(CCOC)C(=O)c2cccc(S(=O)(=O)N3CCCCC3)c2)c(=O)[nH]c1=O 6.51%, COc1ccc(CCn2c(=N)c(C(=O)NCC3CCCO3)cc3c(=O)n4cccc(C)c4nc32)cc1OC (stereo unspecified) 0.0539%, COc1ccc(N2CCN(C(=O)COC(=O)c3cccc(S(=O)(=O)Nc4ccccc4OC)c3)CC2)cc1 -1.93%, Cc1ccc(-c2cc(=O)[nH]c(NCc3ccccc3)n2)cc1 4.99%, CCOC(=O)c1cc(NC(=O)c2cccnc2)ccn1 -2.83%, CCOc1ccc(NC(=O)[C@H](C)NC(=O)C2CC(=O)N(c3ccc(OC)cc3)C2)cc1 (stereo partly specified) 2.72%, O=C(COc1cccc2c1CCNC2=O)NC1CCCCC1 -2.21%, Cc1sc2nc(CSCC(=O)NC3CCCCC3)[nH]c(=O)c2c1C 1.87%, O=C1c2ccccc2C(=O)c2c1cccc2N1CCN(C/C=C/c2ccccc2)CC1 -1.77%, CCOc1ccc(CCNC(=O)COC(=O)c2ccc(F)c(S(=O)(=O)N3CCOCC3)c2)cc1OCC -2.22%, COc1cccc(/C=C/C(=O)OCC(=O)N2CCCc3ccccc32)c1 3.35%, CCCCn1c(N)c(N(CC(C)C)C(=O)c2cccc(S(=O)(=O)N3CCN(C(C)=O)CC3)c2)c(=O)[nH]c1=O 6.15%, [O-][n+]1ccc(OCc2ccccc2)cc1 -2.54%, COc1cccc(OC)c1C(=O)Nc1sc2c(c1C(N)=O)CCCC2 3.19%, N=c1oc2ccccc2cc1C(=O)N/N=C/c1ccccc1 3.47%, O=C(NCCSc1ncc(-c2ccccc2)[nH]1)c1ccco1 3.47%, Cc1onc(C(=O)Nc2ccc3c(c2)OCO3)c1[N+](=O)[O-] 0.97%, COc1ccccc1C(=O)NCCC(=O)NN1C(=O)NC2(CCCCC2)C1=O -3.94%, COC(=O)c1ccc(NCC(=O)c2ccccc2)cc1 1.3%, C/C(=N/OC(=O)c1c(-c2c(F)cccc2Cl)noc1C)c1cnccn1 -0.76%, CC(C)N(Cc1ccccc1)C(=O)COC(=O)c1ccccc1SCC(=O)N1CCCC1 -1.94%, COCc1[nH]nc2c1C(C1C=CCCC1)C(C#N)=C(N)O2 (stereo unspecified) -7.86%, Cc1ccc(C)c(OCCC(=O)OCC(=O)c2ccc3c(c2)NC(=O)CO3)c1 0.406%, CCCC[C@@H]1CN=C(N)N1CCCC 5.62%, Nc1ccccc1/C=N\N=C/c1ccccc1N 1.49%, CCOc1ccc(C(=O)CCN2CCOCC2)cc1 4.03%, CCN1CCN(C(c2cccnc2)c2cc(Cl)c3cccnc3c2O)CC1 (stereo unspecified) 2.34%, Cc1ccc(C(=O)NC(=S)NCCN2CCOCC2)cc1 -2.12%, CC(=O)Oc1ccc2c(C)c(CC(C)O)c(=O)oc2c1 (stereo unspecified) 10%, O=C(COC(=O)c1ncc(Cl)c(Cl)c1Cl)NC1CCS(=O)(=O)C1 (stereo unspecified) 1.31%, Cc1cc(/C=N/Nc2ccc([N+](=O)[O-])cn2)c(C)n1-c1cccc(C(=O)O)c1 -1.11%, Cn1c(SCC(=O)c2ccccc2)ncc(C(=O)Nc2ccc(F)cc2)c1=O 0.558%, COc1cc(/C=N/O)ccc1OCc1ccc([N+](=O)[O-])cc1 -0.23%, Cc1cc(C)c2nc(SCCC#N)nc(C)c2c1 4.53%, CC(=O)Nc1ccc(-c2nc3ccccc3o2)cc1 -2.08%, O=C(CCl)NNc1nc(-c2ccccc2)c2cc(Cl)ccc2n1 -0.54%, COC(=O)C1=C(C)N(C)C(=S)NC1c1ccccc1 (stereo unspecified) 4.45%, CC(=O)N[C@H]1[C@H]([C@H](O)[C@H](O)CO)OC(C(=O)O)=C[C@@H]1O 1.4%, Cc1onc(-c2c(F)cccc2Cl)c1C(=O)N(C)CC(=O)Nc1cccc(F)c1 0.755%, O=C(NCCCN1CCCC1=O)c1ccc(S(=O)(=O)Nc2ccccc2)cc1 -2.45%, COc1ccc(Nc2ncnc3sc(C)cc23)cc1 -4.52%
